High-throughput results as filed in PubChem.
Compounds with a hit are over-represented: about 3.9% of the library has one in this group of screens.
BoNT A protease = BoNT/A light chain protease inhibitors, primary screen, biochemical, flow cytometry, MLPCN library; inhibition, % at 10 µM; Botulinum neurotoxin type A light chain protease (Clostridium botulinum A str. ATCC 3502); 360,000 tested, 0.17% active; multiplex microsphere protease substrate cleavage; AID 588499, 2011
VHR inh abs = VHR1 phosphatase inhibitors, primary screen, biochemical, absorbance, uHTS | inhibition, % at 13.3 µM | Dual specificity protein phosphatase 3 (Homo sapiens), P51452 | recombinant VHR phosphatase, pNPP absorbance | 290,000 tested, 0.52% active; in the data active = inhibition above about 50%
Target sequence (P51452 whole entry, looked up): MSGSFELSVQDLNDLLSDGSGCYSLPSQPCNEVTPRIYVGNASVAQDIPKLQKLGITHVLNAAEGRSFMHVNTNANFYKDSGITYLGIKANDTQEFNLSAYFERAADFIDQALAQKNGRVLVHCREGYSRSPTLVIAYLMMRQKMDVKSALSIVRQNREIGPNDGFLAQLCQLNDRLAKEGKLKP
SARS 3CLpro inh = SARS-CoV 3CLpro protease inhibitors, primary screen, biochemical, quenched FRET; 290,000 tested, 0.14% active; Replicase polyprotein 1ab (Severe acute respiratory syndrome coronavirus), P0C6X7; inhibition, % at 6 µM; recombinant SARS-CoV 3CLpro, quenched FRET peptide cleavage; AID 1706, 2009; in the data active = inhibition above about 12%
BoNT-F LC inh = BoNT/F light chain protease inhibitors, primary screen, biochemical, flow cytometry, MLPCN library. Botulinum neurotoxin type F light chain protease (Clostridium botulinum). Multiplex microsphere protease cleavage assay. inhibition, % at 10 µM. 360,000 tested, 0.22% active; in the data active = inhibition above about 35%, passing the limit was not always enough; inconclusive = no clear call, values can overlap the other calls
Autofluor counter = flagged as autofluorescent in microsphere protease counterscreen; compound autofluorescence counterscreen, microsphere flow cytometry; stronger effect = higher value; fluorescence intensity (test concentration not listed); 360,000 tested, 3.1% active; AID 624483; in the data active = fluorescence intensity above about 16000; inconclusive = no clear call, values can overlap the other calls
Anthrax LF prot = Bacillus anthracis LF protease inhibitors, primary screen, biochemical, multiplex microsphere, MLPCN library; Lethal factor (Bacillus anthracis), P15917; multiplex microsphere protease cleavage assay; inhibition, % at 10 µM; 360,000 tested, 0.12% active; AID 588501, 2011
A number is an active result; - = inactive; ? = inconclusive; . = no result given. Rule as the data show it, unless noted: active = inhibition above about 30%; inconclusive = no clear call, values can overlap the other calls; inactive = below that.

SMILES | BoNT A protease | VHR inh abs | SARS 3CLpro inh | BoNT-F LC inh | Autofluor counter | Anthrax LF prot
Cc1nc(SCC(=O)NCCc2ccccc2)c2oc3ccccc3c2n1 | - | - | - | - | 16266 | -
Cc1c(C(=O)N2CCCc3ccccc32)oc2ccc(S(=O)(=O)N3CCOCC3)cc12 | - | - | - | - | 16777 | -
CCOC(=O)C1=C(C)Nc2ncnn2C1c1cc(OC)ccc1OC (stereo not drawn) | - | - | - | - | - | -
O=C(O)c1ccc(C(=O)c2cc([N+](=O)[O-])cc([N+](=O)[O-])c2)cc1 | - | . | . | - | - | -
CCOC(=O)C1(S(=O)(=O)c2ccccc2)CCN(Cc2ccc(Cl)cc2)CC1 | - | - | - | - | - | -
CCC(C)NC(=O)CCNS(=O)(=O)c1ccc(Br)cc1 (stereo not drawn) | - | - | - | - | 21722 | -
O=c1cc(-c2cccs2)oc2ccc(Cl)cc12 | - | - | - | - | 22409 | -
CCOC(=O)c1ccc(NC2c3ncccc3C(=O)N2Cc2ccc(F)cc2)cc1 (stereo not drawn) | - | - | - | - | 24047 | -
Cc1ncoc1C(=O)Nc1ccc(Oc2ccccc2)cc1 | - | - | - | - | 19937 | -
CC1Cc2cc(/C(O)=C3/C(=O)C(=O)N(CCCn4ccnc4)C3c3cccnc3)ccc2O1 (stereo not drawn) | - | - | - | - | 17226 | -
Cn1nc(C(=O)NCc2cccs2)c2ccccc2c1=O | - | - | - | - | - | -
Cc1ccccc1C(=O)NNC(=S)NC(=O)c1ccc(Cl)cc1Cl | - | - | - | - | - | -
COc1ccc(C(=O)Nc2c3c(nn2C(C)(C)C)CS(=O)(=O)C3)cc1OC | - | - | - | - | - | -
COc1cc(CN2CCN(c3cccc(C)c3C)CC2)cc(Br)c1O | ? | - | - | - | 23780 | -
COc1ccc(C(=O)C2CCCN(C(=O)/C=C/c3ccccn3)C2)c(C)c1 (stereo not drawn) | - | - | - | - | - | -
Cc1ccc(-n2c(C3CC3c3ccc(Cl)cc3)n[nH]c2=S)cc1 (stereo not drawn) | - | - | - | - | 23745 | -
CC(O)/C=C/c1ccc2ccccc2n1 (stereo not drawn) | - | - | - | - | 17160 | -
Cc1ccc(S(=O)(=O)CCc2nc3ccccc3s2)cc1 | - | - | - | - | - | -
COC1=CC(C)C2CC3OC(O)CC4C(C)=C(OC)C(=O)C(C2(C)C1=O)C34C (stereo not drawn) | - | . | . | - | - | -
CCOc1ccc(C2=Nn3c(nnc3-c3cccnc3)SC2)cc1 | ? | 57 | - | - | 20067 | -
Cc1cc(N2CCOCC2)nc2ccc(NC(=O)CCC(=O)N3CCN(c4cccc(C(F)(F)F)c4)CC3)cc12 | - | - | - | - | - | -
Clc1ccccc1-c1nn2c(-c3ccccn3)nnc2s1 | - | - | - | - | 22234 | -
CCc1nc2ccc(C(=O)NCCCn3ccnc3)cn2c1N(C)Cc1cc2ccccc2s1 | - | . | . | - | - | -
Cc1cc(NS(=O)(=O)c2ccc(C(C)C)cc2)no1 | - | - | - | - | - | -
CC(OC(=O)c1cccnc1SCc1cc(=O)n2ccccc2n1)c1ccccn1 (stereo not drawn) | - | - | - | - | 16644 | -
SMILES | BoNT A protease | VHR inh abs | SARS 3CLpro inh | BoNT-F LC inh | Autofluor counter | Anthrax LF prot
Cc1ccc(F)cc1NC(=O)C1CC(=O)N(Cc2ccccc2)C1 (stereo not drawn) | - | . | . | - | - | -
Cc1ccc(C(C(=O)NC2CCCCC2)N(Cc2ccccc2)C(=O)Cc2c[nH]c3ccccc23)o1 (stereo not drawn) | - | - | - | - | - | -
COc1ccccc1OCc1nnc(SCCN2CCOCC2)o1 | ? | - | - | - | 22558 | -
O=C(O)CCNS(=O)(=O)c1ccc(Oc2ccccc2Cl)cc1 | - | - | - | - | 17172 | -
COC(=O)CC1COc2ccccc2N1C(=O)c1ccc(Br)cc1 (stereo not drawn) | - | - | - | - | - | -
O=c1[nH][nH]c2nc(C(F)(F)F)cc(C(F)(F)F)c12 | ? | - | - | - | 22696 | -
Cc1ccc(C)c(S(=O)(=O)NCc2cccnc2)c1 | - | - | - | - | 21139 | -
Cc1ccc(C(=O)N(C)CC(=O)Nc2ccc(N3CCOCC3)cc2)s1 | - | . | . | - | - | -
COc1ccc(CCN=c2c([N+](=O)[O-])nn(-c3cccc(C)c3)n2O)cc1OC | - | - | - | 40.5 | - | -
O=C(Nc1ccccc1)c1cccc(C(F)(F)F)c1 | - | - | - | - | - | -
NC(=O)/C(=C/c1cccnc1)NC(=O)c1ccccc1 | - | - | - | ? | - | -
COc1ccc(/C=C/C(=O)OCC(=O)NC2CCCCC2C)c(OC)c1 (stereo not drawn) | - | . | . | - | - | -
O=C(NCC1CCCO1)c1cccc(S(=O)(=O)Nc2ccc(F)cc2)c1 (stereo not drawn) | - | . | . | - | - | -
CC(=O)c1cccc(NC(=S)NC(=O)CC(C)(C)C)c1 | - | - | - | - | 25347 | -
C=CCOC(=O)C1=C(C)Nc2nnnn2C1c1cccs1 (stereo not drawn) | - | - | - | - | 17729 | -
CN(CC(=O)O/N=C(\N)c1ccccn1)S(=O)(=O)c1ccccc1 | - | - | - | - | 19036 | -
Cc1cccc(NC(=O)C(=O)NNC(=O)c2ccc(C(C)(C)C)cc2)c1 | - | 52.0 | - | - | - | -
Cc1ccc(NC(=O)CSc2nnc3c(n2)[nH]c2ccccc23)cc1 | - | - | - | - | - | -
CCn1c(=O)cc(NC2=NCC(C)CN2c2cccc(Cl)c2)n(C)c1=O (stereo not drawn) | ? | - | - | - | 19894 | -
CSc1ccccc1NC(=O)CN(C)C(=O)c1ccc(NC(=O)c2cccs2)cc1 | - | . | . | - | - | -
Cc1ccc(CSc2nnc(-c3ccccn3)n2C)cc1 | - | - | - | - | - | -
COc1cccc(-c2cc(C(F)(F)F)nc(-n3cncn3)n2)c1 | ? | - | - | - | 25001 | -
COc1ccc(OC)c(C2=Nn3c(nnc3-c3cccc(OC(C)C)c3)SC2)c1 | - | - | - | - | 16655 | -
